# Measured values reported in PubChem BioAssay (EPA / NIEHS).
# Values joined by “and” are separate entries in the source; they are usually repeats but may differ in a detail not shown here. Equal values may be shown once. Inconclusive results are not listed. Where a structure was tested more than once in an assay, its records may differ in their call. Active and inactive are the calls of the source. Rule for the calls, unless noted: active = hit-call score of the fitted dose curve at least 0.9, where 1 is the maximum; inactive = score below 0.9.
# Tests used:
# [1] = biological target: Oxysterols receptor LXR-beta (Homo sapiens) (UniProt P55055); experiment: ATG_LXRb_TRANS: Attagene TRANS-FACTORIAL HepG2 Assay for human Liver X Receptor beta (LXRb) (AID 2282981; active = hit-call score of the fitted dose curve at least 0.9, where 1 is the maximum); conditions: HepG2 Attagene TRANS GAL4-LXRb reporter, mRNA
# Chain of Oxysterols receptor LXR-beta (Homo sapiens) (P55055 whole entry, looked up, the tested form may be a part): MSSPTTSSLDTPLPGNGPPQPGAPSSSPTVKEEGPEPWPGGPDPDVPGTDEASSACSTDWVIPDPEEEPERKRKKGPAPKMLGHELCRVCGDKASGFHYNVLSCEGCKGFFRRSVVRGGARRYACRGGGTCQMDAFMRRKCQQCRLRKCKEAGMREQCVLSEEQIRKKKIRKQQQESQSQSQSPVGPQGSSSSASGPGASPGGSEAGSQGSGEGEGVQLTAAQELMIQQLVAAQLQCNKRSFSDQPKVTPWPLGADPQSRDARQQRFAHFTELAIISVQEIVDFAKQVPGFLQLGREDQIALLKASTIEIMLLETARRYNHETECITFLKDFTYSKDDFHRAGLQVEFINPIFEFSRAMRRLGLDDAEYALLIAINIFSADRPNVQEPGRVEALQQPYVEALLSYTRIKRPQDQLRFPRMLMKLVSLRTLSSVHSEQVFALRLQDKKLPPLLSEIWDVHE
# How it was run: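 Liver-derived HepG2 cells transfected with Gal4-responsive reporters were dosed for 24 h. Activation was scored as rise in reporter mRNA, by RT-PCR and capillary electrophoresis, above DMSO baseline.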
# [2] = biological target: Hepatocyte nuclear factor 4-alpha (Homo sapiens) (UniProt P41235); experiment: ATG_HNF4a_TRANS: Attagene TRANS-FACTORIAL HepG2 Assay for human Hepatocyte Nuclear Factor 4 alpha (HNF4a) (AID 2282982; active = hit-call score of the fitted dose curve at least 0.9, where 1 is the maximum); conditions: HepG2 HNF4a transactivation reporter, mRNA readout
# Chain of Hepatocyte nuclear factor 4-alpha (Homo sapiens) (P41235 whole entry, looked up, the tested form may be a part): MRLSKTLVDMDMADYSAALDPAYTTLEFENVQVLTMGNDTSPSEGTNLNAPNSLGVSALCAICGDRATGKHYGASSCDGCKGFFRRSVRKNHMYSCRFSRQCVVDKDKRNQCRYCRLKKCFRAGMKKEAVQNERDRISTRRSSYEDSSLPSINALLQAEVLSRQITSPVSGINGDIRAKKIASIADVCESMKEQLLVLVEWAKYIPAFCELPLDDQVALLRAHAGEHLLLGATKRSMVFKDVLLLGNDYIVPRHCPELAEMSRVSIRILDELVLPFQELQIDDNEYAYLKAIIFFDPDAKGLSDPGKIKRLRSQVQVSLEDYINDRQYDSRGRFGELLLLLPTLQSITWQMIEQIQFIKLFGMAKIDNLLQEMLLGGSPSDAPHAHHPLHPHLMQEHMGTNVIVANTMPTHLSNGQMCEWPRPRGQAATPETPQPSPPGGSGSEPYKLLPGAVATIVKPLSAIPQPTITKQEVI
# How it was run: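 Using HepG2 liver cells transfected with GAL4-UAS reporter units, chemical-induced mRNA increases were assessed after 24 hours. Fluorescent RT-PCR fragments were separated by capillary electrophoresis and compared with DMSO negative controls.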
# [3] = ATG_M_06_TRANS: Attagene TRANS-FACTORIAL HepG2 Assay for M06 Transcription Factor (Internal Marker) (AID 2282983; active = hit-call score of the fitted dose curve at least 0.9, where 1 is the maximum;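 note: reporter transcript level by RT-PCR then capillary electrophoresis fluorescence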); conditions: HepG2 Attagene TRANS M06 internal marker reporter
# How it was run: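 Background-control reporter readout: after 24 h chemical exposure of transiently transfected HepG2 (GAL4-UAS reporter units), mRNA quantified by RT-PCR with fluorescent labeling and capillary electrophoresis. Gain-of-signal fitting against DMSO baseline.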
# [4] = ATG_M_32_TRANS: Attagene TRANS-FACTORIAL HepG2 Assay for M32 Transcription Factor (Internal Marker) (AID 2282984; active = hit-call score of the fitted dose curve at least 0.9, where 1 is the maximum;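 note: transcript level of a background control reporter unit measured by RT-PCR and capillary electrophoresis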); conditions: HepG2 Attagene TRANS M32 internal marker reporter
# How it was run: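 Fluorescence-detected mRNA induction, HepG2 liver cells, 24 h after dosing. Multiple GAL4-UAS reporter units introduced by transient transfection; background-control endpoint analysed for gain of signal against DMSO.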
# [5] = biological target: Nuclear receptor subfamily 4 group A member 2 (Homo sapiens) (UniProt P43354); experiment: ATG_NURR1_TRANS: Attagene TRANS-FACTORIAL HepG2 Assay for human Nuclear Receptor Related Protein 1 (NURR1) (AID 2282985; active = hit-call score of the fitted dose curve at least 0.9, where 1 is the maximum); conditions: HepG2 Attagene TRANS reporter, mRNA readout
# Chain of Nuclear receptor subfamily 4 group A member 2 (Homo sapiens) (P43354 whole entry, looked up, the tested form may be a part): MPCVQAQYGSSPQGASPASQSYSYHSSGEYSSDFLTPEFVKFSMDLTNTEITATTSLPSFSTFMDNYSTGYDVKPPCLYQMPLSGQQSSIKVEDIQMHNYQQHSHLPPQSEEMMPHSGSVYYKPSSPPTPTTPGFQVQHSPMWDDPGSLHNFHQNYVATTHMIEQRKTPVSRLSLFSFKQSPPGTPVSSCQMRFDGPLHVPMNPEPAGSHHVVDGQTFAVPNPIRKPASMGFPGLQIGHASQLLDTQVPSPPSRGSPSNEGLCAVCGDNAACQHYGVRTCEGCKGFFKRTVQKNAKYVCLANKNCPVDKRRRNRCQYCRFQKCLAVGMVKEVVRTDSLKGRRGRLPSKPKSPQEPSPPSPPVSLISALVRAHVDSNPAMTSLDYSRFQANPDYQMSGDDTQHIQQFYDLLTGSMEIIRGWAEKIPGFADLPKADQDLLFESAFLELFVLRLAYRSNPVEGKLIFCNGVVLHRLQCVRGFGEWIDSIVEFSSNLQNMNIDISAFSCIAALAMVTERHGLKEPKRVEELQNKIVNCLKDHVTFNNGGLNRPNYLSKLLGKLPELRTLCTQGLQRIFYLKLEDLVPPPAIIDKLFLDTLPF
# How it was run: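 Chimeric NR-Gal4 proteins were expressed in human HepG2 cells bearing GAL4-UAS reporter units, and induced reporter mRNA was quantified 24 h post-dosing by RT-PCR and capillary electrophoresis.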
# [6] = biological target: Transcriptional activator Myb (Homo sapiens) (UniProt P10242); experiment: ATG_Myb_CIS: Attagene CIS-FACTORIAL HepG2 Assay for human Myeloblastosis (Myb) Proto-Oncogene Transcription Factor (AID 2282986); conditions: HepG2 Attagene CIS-FACTORIAL Myb reporter transcription; actives raise or lower the signal
# Chain of Transcriptional activator Myb (Homo sapiens) (P10242 whole entry, looked up): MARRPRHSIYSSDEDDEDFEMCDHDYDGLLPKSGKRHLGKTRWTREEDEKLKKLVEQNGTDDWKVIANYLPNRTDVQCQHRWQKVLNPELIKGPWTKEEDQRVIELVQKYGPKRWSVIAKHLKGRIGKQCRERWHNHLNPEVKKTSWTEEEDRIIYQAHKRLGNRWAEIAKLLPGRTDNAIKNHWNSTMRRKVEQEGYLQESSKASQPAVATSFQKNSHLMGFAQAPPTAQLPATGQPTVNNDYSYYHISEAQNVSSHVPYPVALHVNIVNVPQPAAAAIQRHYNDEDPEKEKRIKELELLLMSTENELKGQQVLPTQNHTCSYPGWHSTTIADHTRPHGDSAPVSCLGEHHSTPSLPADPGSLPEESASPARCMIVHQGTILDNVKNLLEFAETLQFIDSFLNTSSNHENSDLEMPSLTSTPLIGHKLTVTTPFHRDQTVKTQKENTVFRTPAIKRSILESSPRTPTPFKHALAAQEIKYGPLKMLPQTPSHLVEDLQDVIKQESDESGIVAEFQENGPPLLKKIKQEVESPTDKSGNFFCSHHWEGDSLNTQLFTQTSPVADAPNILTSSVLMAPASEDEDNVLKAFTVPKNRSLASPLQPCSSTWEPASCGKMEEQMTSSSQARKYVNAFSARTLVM
# How it was run: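 Fluorescence signals from capillary electrophoresis of RT-PCR-amplified reporter cDNA give the read-out. Cells: HepG2 transfected with multiple cis-regulated reporter units. Exposure lasts 24 hours; DMSO defines baseline for gain or loss of signal.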
# [7] = biological target: Nuclear respiratory factor 1 (Homo sapiens) (UniProt Q16656); experiment: ATG_NRF1_CIS: Attagene CIS-FACTORIAL HepG2 Assay for human Nuclear Respiratory Factor 1 (NRF1) Orphan Gene (AID 2282987); conditions: HepG2 NRF1 cis-element reporter, Attagene multiplex; actives raise or lower the signal
# Chain of Nuclear respiratory factor 1 (Homo sapiens) (Q16656 whole entry, looked up): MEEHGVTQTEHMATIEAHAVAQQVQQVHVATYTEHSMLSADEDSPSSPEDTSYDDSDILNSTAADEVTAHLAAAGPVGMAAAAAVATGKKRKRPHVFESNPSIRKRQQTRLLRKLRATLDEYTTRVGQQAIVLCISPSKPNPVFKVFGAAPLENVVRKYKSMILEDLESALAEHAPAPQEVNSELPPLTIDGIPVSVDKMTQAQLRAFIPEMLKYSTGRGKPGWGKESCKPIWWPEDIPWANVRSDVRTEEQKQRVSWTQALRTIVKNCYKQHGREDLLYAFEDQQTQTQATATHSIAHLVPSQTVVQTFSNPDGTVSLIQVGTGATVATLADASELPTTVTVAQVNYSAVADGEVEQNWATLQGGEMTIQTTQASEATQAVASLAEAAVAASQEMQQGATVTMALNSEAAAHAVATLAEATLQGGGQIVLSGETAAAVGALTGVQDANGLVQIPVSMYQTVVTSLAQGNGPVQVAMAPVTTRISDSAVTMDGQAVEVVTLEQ
# How it was run: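 Transcriptional reporter readout, one component of a 52-endpoint multiplexed HepG2 panel. Exposure 24 h; mRNA detected via RT-PCR and fluorescent capillary electrophoresis; fitting in both directions against DMSO.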
# [8] = ATG_NFI_CIS: Attagene CIS-FACTORIAL HepG2 Assay for human Nuclear Factor I (NFI) (AID 2282989); conditions: HepG2 cis-regulatory reporter, NFI response element transcription; actives raise or lower the signal
# How it was run: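 Reporter transcripts were measured by RT-PCR with fluorescent primer extension and capillary electrophoresis 24 h post-treatment. HepG2 cells carried transiently transfected cis-regulated reporter constructs reporting endogenous factor activity; gain or loss fitted against DMSO baseline.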
# [9] = biological target: Myc proto-oncogene protein (Homo sapiens) (UniProt P01106); experiment: ATG_Myc_CIS: Attagene CIS-FACTORIAL HepG2 Assay for human Myelocytomatosis (Myc) Proto-Oncogene Transcription Factor (AID 2282990); conditions: HepG2, Attagene cis-reporter transcription factor activity; actives raise or lower the signal
# Chain of Myc proto-oncogene protein (Homo sapiens) (P01106 whole entry, looked up): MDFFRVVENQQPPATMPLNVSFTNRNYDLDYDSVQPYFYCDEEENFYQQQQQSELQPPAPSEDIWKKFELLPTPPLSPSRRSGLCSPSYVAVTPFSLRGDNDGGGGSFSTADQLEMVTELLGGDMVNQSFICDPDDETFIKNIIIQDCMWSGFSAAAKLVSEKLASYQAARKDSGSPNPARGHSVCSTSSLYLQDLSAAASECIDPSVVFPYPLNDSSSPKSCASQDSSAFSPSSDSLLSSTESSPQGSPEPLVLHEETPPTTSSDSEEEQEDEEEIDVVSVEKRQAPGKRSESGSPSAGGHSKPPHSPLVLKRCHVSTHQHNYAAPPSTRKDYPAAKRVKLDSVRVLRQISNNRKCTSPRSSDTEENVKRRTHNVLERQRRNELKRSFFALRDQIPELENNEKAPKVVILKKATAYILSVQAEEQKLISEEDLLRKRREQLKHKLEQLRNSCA
# How it was run: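 HepG2 cells transiently transfected with multiple cis-promoter-driven reporter transcription units, so endogenous TF activity is read. After 24 h compound exposure, reporter mRNA was quantified by RT-PCR, 6-FAM labelling, HpaI digestion and capillary electrophoresis; bidirectional fit versus DMSO.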
SMILES,outcome [1],AC50 [2],outcome [2],outcome [3],outcome [4],AC50 [5],outcome [6],outcome [7],AC50 [8],outcome [8],AC50 [9],outcome [9],outcome [5],AC50 [6],AC50 [7]
O=C(O)C(F)(F)OC(F)(F)C(F)(F)OC(F)(F)C(F)(F)OC(F)(F)C(F)(F)C(F)(F)C(F)(F)F,inactive,84.7 µM (active),inactive,inactive,inactive,13.4 µM (active) and 16.6 µM (active),inactive,inactive,80.8 µM (active),inactive,11.9 µM (active),inactive,–,–,–
CN(C)c1ccc(C(=C2C=CC(=[N+](C)C)C=C2)c2ccccc2)cc1,inactive,–,inactive,inactive,inactive,543 nM (active) and 1.4 µM (active),inactive,inactive,–,–,–,inactive,–,–,–
COc1ccc(C#N)cc1,inactive,–,inactive,inactive,inactive,–,inactive,inactive,–,inactive,–,inactive,–,–,–
Cc1ccc(N=Nc2c(O)ccc3ccccc23)c(C)c1,inactive,–,inactive,inactive,inactive,–,inactive,inactive,–,inactive,–,inactive,inactive,–,–
CCOCCOCC,inactive,–,inactive,inactive,inactive,–,inactive,inactive,–,–,–,inactive,–,–,–
CC1CCC(CO)CC1 (stereo not drawn),inactive,–,inactive,inactive,inactive,–,inactive,inactive,–,inactive,–,inactive,–,–,–
c1ccc(CNc2ncnc3c2ncn3C2CCCCO2)cc1 (stereo not drawn),inactive,–,inactive,inactive,inactive,–,inactive,inactive,–,inactive,–,inactive,inactive,–,–
CCCCCCCCCCCC[N+](C)(C)CCCCCCCCCCCC,inactive,58.1 µM (active),–,inactive,inactive,–,inactive,inactive,–,–,100 µM (active),–,inactive,–,–
O=C(CC(=O)C(F)(F)C(F)(F)C(F)(F)F)c1cccs1,inactive,–,inactive,inactive,inactive,–,inactive,inactive,–,inactive,–,inactive,–,50 µM (active),–
FC(F)(F)N1C(F)(F)C(F)(F)OC(F)(F)C1(F)F,inactive,–,inactive,inactive,inactive,–,inactive,inactive,–,inactive,–,inactive,–,–,–
CCCCCCOC(=O)c1ccc(O)cc1,inactive,–,inactive,inactive,inactive,51.4 µM (active),inactive,–,55 µM (active),–,60.9 µM (active),–,–,–,58.5 µM (active)
O=C(O)C(=O)O,inactive,–,inactive,inactive,inactive,–,inactive,inactive,–,inactive,–,inactive,–,–,–
CC(C)(C)C1CCCCC1O (stereo not drawn),inactive,–,inactive,inactive,–,–,inactive,inactive,–,inactive,–,inactive,inactive,–,–
CCCCCCCCCCCCOC(=O)c1cc(O)c(O)c(O)c1,inactive,–,inactive,–,inactive,–,inactive,inactive,–,inactive,–,inactive,–,–,–
CC(=O)CC(C)C,inactive,–,inactive,inactive,–,–,inactive,inactive,–,inactive,–,inactive,–,–,–
NNc1nc(-c2ccc([N+](=O)[O-])cc2)cs1,inactive,–,inactive,inactive,–,–,inactive,inactive,–,inactive,–,inactive,–,–,–
COc1cc(OC)nc(NC(=O)NS(=O)(=O)Nc2ccccc2C(=O)N(C)C)n1,inactive,–,inactive,inactive,–,–,inactive,inactive,–,inactive,–,inactive,inactive,–,–
COCN(COC)c1nc(N(COC)COC)nc(N(COC)COC)n1,inactive,–,inactive,inactive,–,–,inactive,inactive,–,inactive,–,inactive,–,–,–
CC(C)C=O,inactive,–,inactive,–,inactive,–,inactive,inactive,–,–,–,inactive,inactive,–,–
O=C(O)CN(CCCN(CC(=O)O)CC(=O)O)CC(=O)O,inactive,–,inactive,inactive,–,–,inactive,inactive,–,inactive,–,inactive,inactive,–,–
c1cnc2c(c1)ccc1cccnc12,inactive,–,inactive,inactive,–,–,inactive,–,–,–,–,inactive,–,–,4.62 µM (active) and 6.45 µM (active)
CC1=CC(=O)c2ccccc2C1=O,inactive,–,inactive,–,–,–,inactive,inactive,–,inactive,–,inactive,inactive,–,–
O=CC(F)(F)C(F)(F)C(F)(F)F,inactive,–,inactive,–,inactive,–,inactive,inactive,–,inactive,–,inactive,inactive,–,–
CCCCCCCCCCCC,inactive,–,–,inactive,inactive,–,inactive,inactive,–,inactive,–,inactive,inactive,–,–
CCC(=O)C=Cc1ccc(OC)cc1,inactive,–,inactive,inactive,–,–,–,inactive,–,–,–,inactive,–,137 µM (active),–
O=C1NS(=O)(=O)c2ccccc21,inactive,–,inactive,–,inactive,–,inactive,inactive,–,inactive,–,inactive,–,–,–
CCCCCCCCCCCCCCCC(=O)OC,inactive,–,inactive,–,inactive,–,inactive,inactive,–,–,–,inactive,–,–,–
FC(F)(F)C(F)(F)C(F)(F)Br,inactive,–,inactive,–,inactive,–,inactive,inactive,–,inactive,–,inactive,inactive,–,–
